Rows were chosen to be rich in hits. Some 8.1% of all compounds tested hit in one or more screens of this group.
MITF inh = blocks MITF activity | TRPM1 promoter luciferase, luminescence, 24 h | inhibition, % (test concentration not listed) | actives 0.28% (n = 37,000) | AID 2240; in the data active = inhibition above about 85%; inconclusive = no clear call, values can overlap the other calls; inactive = below about 68%;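 note: human melanocyte line stably carrying TRPM1 promoter luciferase reporter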
Shh pathway inh = blocks Sonic Hedgehog signaling | Shh-LIGHT2 Gli-luciferase reporter, 30 h | actives 2.1% (n = 22,000) | inhibition, % (no concentration beside the values);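 active = mean inhibition across valid replicates above about 65%, limit read from the data; inconclusive = mean under the limit, yet half or more replicates past it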;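 note: pathway switched on by Shh-conditioned medium diluted 1 in 25 in low serum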
NOMO-1 viab = STK33 inhibitor candidate reducing NOMO-1 cell viability; NOMO-1 AML viability, CellTiter-Glo luminescence, 72 h; inhibition, % (test concentration not listed); actives 7.5% (n = 37,000); AID 2330; in the data active = inhibition above about 80%; inconclusive = no clear call, values can overlap the other calls
Of the large screens only hits and unclear results are named; the others gave an inactive call.

C[C@H]1CN([C@@H](C)CO)C(=O)c2cc(NC(=O)Nc3ccc(C(F)(F)F)cc3)ccc2O[C@H]1CN(C)Cc1ccc(Oc2ccccc2)cc1	NOMO-1 viab 83
C=CCc1ccc(O[C@@H]2O[C@H](CO[C@@H]3O[C@@H](C)[C@H](O)[C@@H](O)[C@H]3O)[C@@H](O)[C@H](O)[C@H]2O)c(O)c1	none
Cc1cc(O)cc2c(=O)oc(CC(C)O)cc12 (centres undefined)	none
FC(F)(F)COc1ccc(-c2nnc(SCc3ccccc3C(F)(F)F)o2)cn1	none (no result: Shh pathway inh)
C[C@H]1CN([C@@H](C)CO)C(=O)c2cccc(NC(=O)Nc3cccc4ccccc34)c2O[C@H]1CN(C)C(=O)Nc1ccc(C(F)(F)F)cc1	NOMO-1 viab 109.5
COc1ccc([N+](=O)[O-])cc1NC(=O)CCN1CCN(c2ccccc2OC)CC1	none (no result: Shh pathway inh)
CCc1cccc(C)c1NC(=O)CSc1nnc(C)n1-c1ccc(F)cc1	none (no result: Shh pathway inh)
C[C@H](CO)N1C[C@H](C)[C@H](CN(C)Cc2ccc(Oc3ccccc3)cc2)Oc2ccc(NC(=O)CCCN(C)C)cc2CC1=O	none
C[C@H](CO)N1C[C@H](C)[C@@H](CN(C)Cc2ccc(Oc3ccccc3)cc2)Oc2c(NC(=O)c3nc4ccccc4s3)cccc2C1=O	NOMO-1 viab 87
C[C@@H]1CN([C@@H](C)CO)C(=O)Cc2cc(NC(=O)Nc3ccc(C(F)(F)F)cc3)ccc2O[C@@H]1CN(C)Cc1ccccc1	NOMO-1 viab inconclusive
C[C@@H]1CCCCO[C@@H](CN(C)Cc2ccc(Cl)c(Cl)c2)[C@@H](C)CN([C@H](C)CO)C(=O)c2cc(NC(=O)Nc3ccccc3)ccc2O1	NOMO-1 viab 103
Cc1ccc(NC(=O)CSc2nccc(C)n2)cc1	none (no result: Shh pathway inh)
CCCC(=O)N(Cc1cc2cccc(C)c2[nH]c1=O)c1ccc(C)cc1	none (no result: Shh pathway inh)
COc1cc(CCC(O)CC(O)CCc2ccc(O)c(OC)c2)ccc1O (centres undefined)	none (no result: MITF inh, NOMO-1 viab)
C[C@@H]1CN([C@@H](C)CO)C(=O)c2cccc(NC(=O)c3ccncc3)c2O[C@@H]1CN(C)C(=O)Nc1ccccc1	none
COC(=O)c1c(NC(=O)CN2C(=O)c3ccccc3C2=O)sc(C)c1-c1ccccc1	none (no result: Shh pathway inh)
CC(=O)NCc1c(F)cccc1Cl	none
CC(C)NC(=O)Nc1ccc2c(c1)CC(=O)N([C@H](C)CO)C[C@@H](C)[C@H](CN(C)C(=O)Nc1ccc(F)cc1)O2	none
C[C@@H]1CN([C@@H](C)CO)C(=O)Cc2cc(NC(=O)CCCCCC(=O)Nc3ccccc3N)ccc2O[C@@H]1CN(C)Cc1ccncc1	none (no result: Shh pathway inh)
Cc1cc(C(=O)Nc2cccc3c2O[C@@H](CN(C)S(=O)(=O)c2ccc(Cl)cc2)[C@@H](C)CN([C@H](C)CO)C3=O)n(C)n1	Shh pathway inh 78
C[C@@H]1CN([C@H](C)CO)C(=O)c2cccc(NC(=O)C3CCOCC3)c2O[C@@H]1CN(C)Cc1ccc(C(=O)Nc2ccccc2N)cc1	NOMO-1 viab 107.2 (no result: Shh pathway inh)
COc1ccc(S(=O)(=O)N(C)C[C@H]2Oc3c(NC(=O)Nc4ccc(C(F)(F)F)cc4)cccc3C(=O)N([C@@H](C)CO)C[C@@H]2C)cc1	NOMO-1 viab 112.3
C=C1CCC2[C@](C)(CO)[C@H](O)CC[C@@]2(C)[C@@H]1C/C=C1/C(=O)OC[C@H]1O (some centres undefined)	Shh pathway inh 93, NOMO-1 viab 98
C[C@@H]1CN([C@H](C)CO)C(=O)c2cccc(NC(=O)Nc3ccccc3)c2O[C@H]1CN(C)C(=O)Nc1ccccc1	none
C[C@H](CO)N1C[C@H](C)[C@H](CN(C)C(=O)Nc2ccc(C(F)(F)F)cc2)Oc2c(NS(=O)(=O)c3ccc(F)cc3)cccc2C1=O	NOMO-1 viab 84
C[C@H](CO)N1C[C@H](C)[C@@H](CN(C)Cc2ccc(Cl)c(Cl)c2)Oc2c(NC(=O)c3ccc(-c4nccs4)cc3)cccc2C1=O	NOMO-1 viab 115.7
COc1ccc(-c2nnc(SCC(=O)c3ccc(-c4ccccc4)cc3)o2)cc1OC	none (no result: Shh pathway inh)
C=C1C(=O)O[C@H]2[C@H]1[C@@H](OC(=O)/C(C)=C/C)C(OC(C)=O)/C(C(=O)OC)=C\CC[C@@]1(C)O[C@H]21 (some centres undefined)	NOMO-1 viab 119.0
C[C@H]1CN([C@@H](C)CO)C(=O)c2cc(NS(C)(=O)=O)ccc2O[C@H]1CN(C)Cc1ccc(Cl)c(Cl)c1	none (no result: Shh pathway inh)
Cc1cc(C)nc(SCC(O)COc2ccc(Cl)cc2)n1 (centres undefined)	none (no result: Shh pathway inh)
C[C@H]1CN([C@@H](C)CO)C(=O)Cc2cc(NC(=O)Nc3ccc(C(F)(F)F)cc3)ccc2O[C@H]1CN(C)Cc1ccc(C(F)(F)F)cc1	NOMO-1 viab 136
C[C@@H]1CN([C@@H](C)CO)C(=O)Cc2cc(NC(=O)Nc3ccc(C(F)(F)F)cc3)ccc2O[C@@H]1CN(C)CC1CCCCC1	NOMO-1 viab 104.1
COC(=O)C(=O)CC(=O)c1c(F)c(F)c(OC)c(F)c1F	none
C[C@@H]1CN([C@H](C)CO)C(=O)Cc2cc(NC(=O)Nc3ccc(F)cc3)ccc2O[C@H]1CN(C)Cc1ccc(C(=O)Nc2ccccc2N)cc1	none (no result: Shh pathway inh)
Cc1cc(NC(=O)CN(c2cc(Cl)ccc2C)S(C)(=O)=O)ccc1Br	none (no result: Shh pathway inh)
C[C@H](CO)N1C[C@H](C)[C@@H](CN(C)Cc2ccc(C(=O)Nc3ccccc3N)cc2)Oc2c(NC(=O)C3CCOCC3)cccc2C1=O	none (no result: Shh pathway inh)
O=[N+]([O-])c1cccc(-c2nn(-c3ccccc3)cc2CNCc2ccccc2)c1	NOMO-1 viab 93.4 (no result: Shh pathway inh)
COc1ccc(C)cc1NC(=O)C(C)NS(=O)(=O)c1ccc(C)cc1 (centres undefined)	none (no result: Shh pathway inh)
C[C@@H]1CN([C@@H](C)CO)C(=O)Cc2cc(NC(=O)Nc3ccccc3)ccc2O[C@@H]1CN(C)Cc1ccc(Cl)c(Cl)c1	NOMO-1 viab 103
CNC[C@H]1Oc2ccc(NC(=O)Nc3ccc4c(c3)OCO4)cc2CC(=O)N([C@@H](C)CO)C[C@H]1C	none
C[C@H](CO)N1C[C@H](C)[C@@H](CN(C)Cc2ccc(-c3ccccc3)cc2)Oc2ccc(NS(=O)(=O)c3ccccc3)cc2C1=O	none (no result: Shh pathway inh)
CC1=COC=C(C=NCc2ccccc2)N1c1ccccc1	none (no result: Shh pathway inh)
C[C@H]1CN([C@@H](C)CO)C(=O)c2cc(NC(=O)Nc3ccc(F)cc3)ccc2O[C@@H]1CN(C)Cc1ccccc1	none
C[C@H](CO)N1C[C@H](C)[C@H](CN(C)Cc2ccccc2)Oc2ccc(NC(=O)Cc3cn(C)c4ccccc34)cc2C1=O	none
Cc1cc(NC(=O)c2nn3c(C(F)(F)F)cc(-c4ccccc4)nc3c2Cl)n(-c2ccccc2)n1	none (no result: Shh pathway inh)
C[C@@H]1CN([C@H](C)CO)C(=O)c2cc(NC(=O)CCCCCC(=O)Nc3ccccc3N)ccc2O[C@H]1CN(C)Cc1ccc(-c2ccccc2)cc1	none (no result: Shh pathway inh)
CC(=O)c1cccc(NC(=O)Cn2nc(C)c([N+](=O)[O-])c2C)c1	none (no result: Shh pathway inh)
C[C@@H]1CN([C@@H](C)CO)C(=O)Cc2cc(NC(=O)Nc3cccc4ccccc34)ccc2O[C@@H]1CN(C)C(=O)Nc1ccc(C(F)(F)F)cc1	NOMO-1 viab 107.3
Cc1ccc(S(=O)(=O)Nc2ccc3c(c2)C(=O)N([C@H](C)CO)C[C@@H](C)[C@H](CN(C)Cc2ccc(Cl)c(Cl)c2)O3)cc1	NOMO-1 viab 104 (no result: Shh pathway inh)
COc1ccc(CN(C)C[C@@H]2Oc3ccc(NS(=O)(=O)c4cccs4)cc3CC(=O)N([C@H](C)CO)C[C@H]2C)cc1	none
C[C@@H]1CN([C@@H](C)CO)C(=O)c2cccc(NC(=O)Nc3ccc(C(F)(F)F)cc3)c2O[C@H]1CN(C)S(=O)(=O)c1cccs1	NOMO-1 viab 88

From PubChem BioAssay
